# Source: PubChem BioAssay (EPA / NIEHS)
# Where a structure was tested more than once in an assay, its records may differ in their call. The source made the active and inactive calls. How the source made its calls: active means hit-call score of the fitted dose curve at least 0.9, where 1 is the maximum; inactive means score below 0.9.
# Key:
# [1] = read-out: Interleukin-1 alpha (IL1a), IL1A (gene 3552); experiment: BSK_KF3CT_IL1a: BioMAP Diversity Plus: KF3CT Assay for Interleukin-1 alpha (IL1a) Biomarker Activity (AID 2283070); conditions: primary human keratinocytes with fibroblasts; actives raise or lower the signal
# How it was run: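 Primary skin co-culture (keratinocytes, foreskin fibroblasts), 24 h exposure; ELISA for IL-1a; bidirectional curve fit vs DMSO.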
# [2] = read-out: TIMP metallopeptidase inhibitor 2 (TIMP2), TIMP2 (gene 7077); experiment: BSK_KF3CT_TIMP2: BioMAP Diversity Plus: KF3CT Assay for TIMP metallopeptidase inhibitor 2 (TIMP2) Biomarker Activity (AID 2283071); conditions: primary human keratinocytes with fibroblasts; actives raise or lower the signal
# How it was run: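 TIMP-2 measured by ELISA at 24 h in human keratinocyte/fibroblast primary co-cultures exposed to chemicals. Both increases and decreases were fitted against DMSO. Parallel cultures were stained with SRB for total protein as an overt-cytotoxicity check.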
# [3] = read-out: Transforming growth factor beta 1 (TGFb1), TGFB1 (gene 7040); experiment: BSK_KF3CT_TGFb1: BioMAP Diversity Plus: KF3CT Assay for Transforming growth factor beta 1 (TGFb1) Biomarker Activity (AID 2283072); conditions: primary human keratinocytes with fibroblasts; actives raise or lower the signal
# How it was run: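 ELISA quantifies TGF-b1 at 24 h post-dose in a primary human skin co-culture of keratinocytes and fibroblasts, with gain or loss judged against DMSO. Parallel SRB total-protein staining flags overt cytotoxicity.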
# [4] = read-out: C-C motif chemokine 2 (Homo sapiens) (UniProt P13500); experiment: BSK_KF3CT_MCP1: BioMAP Diversity Plus: KF3CT Assay for Monocyte Chemoattractant Protein 1 (MCP1/CCL2) Biomarker Activity (AID 2283073); conditions: primary human keratinocytes with fibroblasts; actives raise or lower the signal
# How it was run: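 Human keratinocyte plus foreskin fibroblast primary co-culture exposed to chemical for 24 h. MCP-1 levels measured by ELISA. Bidirectional curve fitting relative to DMSO negative control as baseline.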
# [5] = read-out: Matrix Metallopeptidase 9 (MMP9), MMP9 (gene 4318); experiment: BSK_KF3CT_MMP9: BioMAP Diversity Plus: KF3CT Assay for Matrix Metallopeptidase 9 (MMP9) Biomarker Activity (AID 2283074); conditions: primary human keratinocytes with fibroblasts; actives raise or lower the signal;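 on AC50: MMP9 protein level quantified by ELISA in the co-culture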
# How it was run: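 ELISA read-out of MMP-9 at 24 h post-dosing in a co-culture of human skin keratinocytes and foreskin fibroblasts. Gain or loss of signal was fitted in both directions against DMSO.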
# [6] = read-out: urokinase plasminogen activator (uPA), PLAU (gene 5328); experiment: BSK_KF3CT_uPA: BioMAP Diversity Plus: KF3CT Assay for urokinase plasminogen activator (uPA) Biomarker Activity (AID 2283075); conditions: primary human keratinocytes with fibroblasts; actives raise or lower the signal
# How it was run: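 Skin co-culture (keratinocytes + foreskin fibroblasts), human primary; 24 h post-dose; uPA by ELISA; gain/loss fit vs DMSO baseline.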
# [7] = read-out: CD40, CD40 (gene 958); experiment: BSK_LPS_CD40: BioMAP Diversity Plus: LPS Assay for CD40 Biomarker Activity (AID 2283076); conditions: primary human HUVEC with PBMC; actives raise or lower the signal
# How it was run: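 Primary human umbilical vein endothelial cells co-cultured with peripheral blood mononuclear cells, LPS-stimulated, were dosed with chemical and read 24 h later. CD40 levels were measured by ELISA and fitted bidirectionally against DMSO as negative control and baseline.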
# [8] = read-out: E-selectin (Homo sapiens) (UniProt P16581); experiment: BSK_LPS_Eselectin: BioMAP Diversity Plus: LPS Assay for Eselectin Biomarker Activity (AID 2283077); conditions: primary human HUVEC with PBMC; actives raise or lower the signal
# How it was run: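 Human umbilical vein endothelial cells co-cultured with peripheral blood mononuclear cells under LPS stimulation; E-selectin measured by ELISA 24 h after chemical dosing. Activity fitted bidirectionally against DMSO as negative control and baseline.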
# [9] = BSK_LPS_SRB: Viability Assessment in the BioMAP Diversity Plus: LPS Assay (AID 2283079); conditions: primary human HUVEC with PBMC;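 further: total protein by sulforhodamine B absorbance as a cytotoxicity measure; measured one day after compound addition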
# How it was run: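 Human umbilical vein endothelial cells co-cultured with PBMC (LPS system) were dosed for 24 h. Total protein was stained with 0.1% sulforhodamine B after 10% TCA fixation, read at 560 nm, and fitted bidirectionally against DMSO baseline.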
# [10] = read-out: Interleukin-1 alpha (IL1a), IL1A (gene 3552); experiment: BSK_LPS_IL1a: BioMAP Diversity Plus: LPS Assay for Interleukin-1 alpha (IL1a) Biomarker Activity (AID 2283080); conditions: primary human HUVEC with PBMC; actives raise or lower the signal
# How it was run: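 Human umbilical vein endothelial cells co-cultured with peripheral blood mononuclear cells were LPS-stimulated and exposed to test chemicals for 24 h. IL-1 alpha was quantified by ELISA, with bidirectional curve fitting against DMSO as the negative control and baseline.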
# [11] = read-out: Monocyte Chemoattractant Protein-1 (MCP1), CCL2 (gene 6347); experiment: BSK_LPS_MCP1: BioMAP Diversity Plus: LPS Assay for Monocyte Chemoattractant Protein-1 (MCP1) Biomarker Activity (AID 2283081); conditions: primary human HUVEC with PBMC; actives raise or lower the signal
# How it was run: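 HUVEC plus PBMC co-culture (human primary cells, LPS system) exposed to test chemical for 24 h; MCP-1 measured by ELISA. Bidirectional curve fitting against DMSO baseline; parallel SRB total-protein staining flags overt cytotoxicity.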
# [12] = BSK_LPS_PGE2: BioMAP Diversity Plus: LPS Assay for Prostaglandin E2 (PGE2) Biomarker Activity (AID 2283082); conditions: primary human HUVEC with PBMC; actives raise or lower the signal
# How it was run: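 PGE2 release measured by ELISA in an LPS-activated co-culture of human umbilical vein endothelial cells and peripheral blood mononuclear cells, read at 24 h post-dosing. DMSO served as baseline for bidirectional curve fitting.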
# [13] = read-out: Macrophage colony-stimulating factor (MCSF), CSF1 (gene 1435); experiment: BSK_LPS_MCSF: BioMAP Diversity Plus: LPS Assay for Macrophage colony-stimulating factor (MCSF) Biomarker Activity (AID 2283083); conditions: primary human HUVEC with PBMC; actives raise or lower the signal
# How it was run: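 Human umbilical vein endothelial cells co-cultured with peripheral blood mononuclear cells were exposed to compound for 24 h. M-CSF levels were measured by ELISA, and bidirectional curve fitting used DMSO as the negative control and baseline.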
# [14] = read-out: Tumor necrosis factor (Homo sapiens) (UniProt P01375); experiment: BSK_LPS_TNFa: BioMAP Diversity Plus: LPS Assay for Tumour Necrosis Factor alpha (TNFa) Biomarker Activity (AID 2283085); conditions: primary human HUVEC with PBMC; actives raise or lower the signal
# How it was run: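 TNFa was quantified by ELISA in LPS-activated co-cultures of human endothelial cells and PBMC, 24 h post-dosing. Both increases and decreases versus DMSO were fitted.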
# [15] = read-out: Vascular cell adhesion molecule 1 (VCAM1), VCAM1 (gene 7412); experiment: BSK_LPS_VCAM1: BioMAP Diversity Plus: LPS Assay for Vascular cell adhesion molecule 1 (VCAM1) Biomarker Activity (AID 2283086); conditions: primary human HUVEC with PBMC; actives raise or lower the signal
# How it was run: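 VCAM-1 quantified by ELISA in an LPS-activated co-culture of human endothelial cells and peripheral blood mononuclear cells, read 24 h post-treatment. Fitted in both directions versus DMSO; parallel SRB staining flags overt cytotoxicity.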
# [16] = read-out: CD38, CD38 (gene 952); experiment: BSK_SAg_CD38: BioMAP Diversity Plus: SAg Assay for CD38 Biomarker Activity (AID 2283087); conditions: primary human HUVEC with PBMC; actives raise or lower the signal
# How it was run: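 CD38 quantified by ELISA (fluorescence) in a superantigen-activated endothelial cell–PBMC co-culture at 24 h post-dose. Activity fitted in both directions relative to DMSO; parallel SRB and Alamar Blue cytotoxicity read-outs.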
# [17] = read-out: CD40, CD40 (gene 958); experiment: BSK_SAg_CD40: BioMAP Diversity Plus: SAg Assay for CD40 Biomarker Activity (AID 2283088); conditions: primary human HUVEC with PBMC; actives raise or lower the signal
# How it was run: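 Human umbilical vein endothelial cells co-cultured with PBMC; CD40 levels measured by ELISA with fluorescence read-out 24 h after chemical dosing. Gain or loss of signal fitted bidirectionally against DMSO baseline.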
# [18] = read-out: CD69, CD69 (gene 969); experiment: BSK_SAg_CD69: BioMAP Diversity Plus: SAg Assay for CD69 Biomarker Activity (AID 2283089); conditions: primary human HUVEC with PBMC; actives raise or lower the signal;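 on AC50: cell surface CD69 protein quantified by ELISA with fluorescence detection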
# How it was run: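 Endothelial/PBMC co-culture; chemical added; 24 h incubation; CD69 ELISA with fluorescence detection; bidirectional fit vs DMSO.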
# [19] = read-out: Interleukin-8 (IL8), CXCL8 (gene 3576); experiment: BSK_LPS_IL8: BioMAP Diversity Plus: LPS Assay for Interleukin-8 (IL8) Biomarker Activity (AID 2283078); conditions: primary human HUVEC with PBMC; actives raise or lower the signal
# How it was run: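 Human umbilical vein endothelial cells co-cultured with PBMC were stimulated with LPS; IL-8 levels were measured by ELISA 24 h after chemical dosing. Activity was fitted bidirectionally against DMSO as negative control and baseline.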
# [20] = read-out: Tissue Factor, F3 (gene 2152); experiment: BSK_LPS_TissueFactor: BioMAP Diversity Plus: LPS Assay for Tissue Factor Biomarker Activity (AID 2283084); conditions: primary human HUVEC with PBMC; actives raise or lower the signal
# How it was run: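 Human umbilical vein endothelial cells co-cultured with peripheral blood mononuclear cells were dosed and stimulated with LPS. Cell-surface CD142 was quantified by ELISA at 24 h. Activity was fitted bidirectionally against DMSO baseline.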
# E-selectin (Homo sapiens), sequence (P16581 whole entry, looked up): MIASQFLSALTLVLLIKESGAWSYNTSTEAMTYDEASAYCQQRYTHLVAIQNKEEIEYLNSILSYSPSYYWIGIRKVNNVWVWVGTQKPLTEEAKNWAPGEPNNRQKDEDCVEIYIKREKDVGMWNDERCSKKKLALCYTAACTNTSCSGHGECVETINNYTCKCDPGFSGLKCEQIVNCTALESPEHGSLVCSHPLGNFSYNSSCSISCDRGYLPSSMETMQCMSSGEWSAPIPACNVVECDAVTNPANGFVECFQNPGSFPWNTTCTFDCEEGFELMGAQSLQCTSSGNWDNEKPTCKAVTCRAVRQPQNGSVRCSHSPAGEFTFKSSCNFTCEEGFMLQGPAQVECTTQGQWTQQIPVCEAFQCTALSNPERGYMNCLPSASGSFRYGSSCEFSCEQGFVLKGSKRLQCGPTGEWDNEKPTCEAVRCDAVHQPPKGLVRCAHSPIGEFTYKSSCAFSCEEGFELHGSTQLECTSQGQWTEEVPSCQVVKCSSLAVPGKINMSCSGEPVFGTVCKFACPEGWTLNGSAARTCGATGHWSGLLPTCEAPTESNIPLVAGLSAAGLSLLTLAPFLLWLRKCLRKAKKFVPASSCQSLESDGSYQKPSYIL
# Tumor necrosis factor (Homo sapiens), sequence (P01375 whole entry, looked up): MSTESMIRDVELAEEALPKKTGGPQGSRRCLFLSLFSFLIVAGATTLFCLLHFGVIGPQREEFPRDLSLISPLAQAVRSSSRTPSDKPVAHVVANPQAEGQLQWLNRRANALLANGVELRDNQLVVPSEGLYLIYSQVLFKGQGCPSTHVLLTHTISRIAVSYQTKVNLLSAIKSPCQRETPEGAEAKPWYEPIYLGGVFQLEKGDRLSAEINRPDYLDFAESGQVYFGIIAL
structure (smiles),measurement,setting,value
Cc1nccn1-c1ccc(Sc2cccc(C3(C(N)=O)CCOCC3)c2)cc1,outcome,[1],inactive
same,outcome,[2],inactive
same,outcome,[3],inactive
same,outcome,[4],inactive
same,AC50,[5],20 µM (active)
same,outcome,[6],inactive
same,outcome,[7],inactive
same,outcome,[8],inactive
same,outcome,[9],inactive
same,outcome,[10],inactive
same,outcome,[11],inactive
same,outcome,[12],inactive
same,outcome,[13],inactive
same,outcome,[14],inactive
same,AC50,[15],6.8 µM (active)
same,AC50,[16],5.57 µM (active)
same,AC50,[17],4.56 µM (active)
same,AC50,[18],6.87 µM (active)
O=S(=O)(O)CCC(F)(F)C(F)(F)C(F)(F)C(F)(F)C(F)(F)C(F)(F)F,outcome,[1],inactive
same,outcome,[2],inactive
same,outcome,[4],inactive
same,outcome,[5],inactive
same,outcome,[6],inactive
same,outcome,[7],inactive
same,outcome,[8],inactive
same,AC50,[19],22.5 µM (active)
same,outcome,[19],inactive
same,outcome,[9],inactive
same,outcome,[10],inactive
same,outcome,[11],inactive
same,outcome,[12],inactive
same,outcome,[13],inactive
same,outcome,[20],inactive
same,outcome,[14],inactive
same,outcome,[15],inactive
same,outcome,[16],inactive
same,outcome,[17],inactive
same,outcome,[18],inactive
OC[C@H]1O[C@@H]2O[C@H]3[C@H](O)[C@@H](O)[C@@H](O[C@H]4[C@H](O)[C@@H](O)[C@@H](O[C@H]5[C@H](O)[C@@H](O)[C@@H](O[C@H]6[C@H](O)[C@@H](O)[C@@H](O[C@H]7[C@H](O)[C@@H](O)[C@@H](O[C@H]1[C@H](O)[C@H]2O)O[C@@H]7CO)O[C@@H]6CO)O[C@@H]5CO)O[C@@H]4CO)O[C@@H]3CO,outcome,[1],inactive
same,outcome,[2],inactive
same,outcome,[3],inactive
same,outcome,[4],inactive
same,outcome,[5],inactive
same,outcome,[6],inactive
same,outcome,[7],inactive
same,outcome,[8],inactive
same,outcome,[9],inactive
same,outcome,[10],inactive
same,outcome,[11],inactive
same,outcome,[12],inactive
same,outcome,[13],inactive
same,outcome,[14],inactive
same,outcome,[15],inactive
same,outcome,[16],inactive
same,outcome,[17],inactive
same,outcome,[18],inactive
c1ccc2ncccc2c1,outcome,[1],inactive
same,outcome,[2],inactive
same,outcome,[3],inactive
same,outcome,[4],inactive
same,outcome,[5],inactive
same,outcome,[6],inactive
same,outcome,[7],inactive
same,outcome,[8],inactive
same,outcome,[9],inactive
same,outcome,[10],inactive
same,outcome,[11],inactive
same,outcome,[12],inactive
same,outcome,[13],inactive
same,outcome,[14],inactive
same,outcome,[15],inactive
same,outcome,[16],inactive
same,outcome,[17],inactive
same,outcome,[18],inactive
FC(F)C(F)(F)COCC1CO1 (stereo not given),outcome,[1],inactive
same,outcome,[2],inactive
same,outcome,[4],inactive
same,outcome,[5],inactive
same,outcome,[6],inactive
same,outcome,[7],inactive
same,outcome,[8],inactive
same,outcome,[19],inactive
same,outcome,[9],inactive
same,outcome,[10],inactive
same,outcome,[11],inactive
same,outcome,[12],inactive
same,outcome,[13],inactive
same,outcome,[14],inactive
same,outcome,[15],inactive
same,outcome,[16],inactive
same,outcome,[17],inactive
same,outcome,[18],inactive
CCCCCCOC(=O)CC(CC(=O)OCCCCCC)(OC(=O)CCC)C(=O)OCCCCCC,outcome,[1],inactive
same,outcome,[2],inactive
same,outcome,[3],inactive
same,outcome,[4],inactive
same,outcome,[5],inactive
same,outcome,[6],inactive
same,outcome,[7],inactive
same,outcome,[8],inactive
same,outcome,[9],inactive
same,outcome,[10],inactive
same,outcome,[11],inactive
same,outcome,[12],inactive
same,outcome,[13],inactive
same,outcome,[14],inactive
same,outcome,[15],inactive
same,outcome,[16],inactive
same,outcome,[17],inactive
same,outcome,[18],inactive
